# Hits are enriched below; roughly 10% of the tested compounds scored in any of these assays.
# NIH3T3 tox: Cytotoxic Profiling in NIH 3T3 Cell Line of Diverse Libraries Using Quantitative High-Throughput Screening. Potency, µM (doses to about 96.7 µM), inactives show at the highest dose activity change, negative = cytotoxicity, hits mostly inhibitors. 4.3% of 94,000 active. AID 1345082, 2018. NIH 3T3 viability, CellTiter-Glo ATP luminescence, 48-72 h; also: % is scaled to controls: 0 for no effect and ±100 for the full control effect; nearly all actives have a fitted effect of over 55% in size
#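 Luminescent ATP readout (CellTiter-Glo, 10 min RT) after 48 or 72 hr compound exposure of NIH 3T3 cells seeded at 400 cells/well in 1536-well format; quantitative HTS.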
# hNpr1 antagonist: Natriuretic polypeptide receptor (hNpr1) antagonism - Primary qHTS. HEK293 hNpr1 GloSensor cGMP, ANP-stimulated luminescence. Potency, µM (series often up to 46.3 µM), for the others: at the top dose activity change, negative = inhibition, actives largely listed as inhibitors. 1.6% of 76,000 active; calls by dose curve; also: % is scaled to controls: 0 for no effect and ±100 for the full control effect; nearly all actives have a fitted effect of over 60% in size
# Target sequence (P16066 whole entry, looked up): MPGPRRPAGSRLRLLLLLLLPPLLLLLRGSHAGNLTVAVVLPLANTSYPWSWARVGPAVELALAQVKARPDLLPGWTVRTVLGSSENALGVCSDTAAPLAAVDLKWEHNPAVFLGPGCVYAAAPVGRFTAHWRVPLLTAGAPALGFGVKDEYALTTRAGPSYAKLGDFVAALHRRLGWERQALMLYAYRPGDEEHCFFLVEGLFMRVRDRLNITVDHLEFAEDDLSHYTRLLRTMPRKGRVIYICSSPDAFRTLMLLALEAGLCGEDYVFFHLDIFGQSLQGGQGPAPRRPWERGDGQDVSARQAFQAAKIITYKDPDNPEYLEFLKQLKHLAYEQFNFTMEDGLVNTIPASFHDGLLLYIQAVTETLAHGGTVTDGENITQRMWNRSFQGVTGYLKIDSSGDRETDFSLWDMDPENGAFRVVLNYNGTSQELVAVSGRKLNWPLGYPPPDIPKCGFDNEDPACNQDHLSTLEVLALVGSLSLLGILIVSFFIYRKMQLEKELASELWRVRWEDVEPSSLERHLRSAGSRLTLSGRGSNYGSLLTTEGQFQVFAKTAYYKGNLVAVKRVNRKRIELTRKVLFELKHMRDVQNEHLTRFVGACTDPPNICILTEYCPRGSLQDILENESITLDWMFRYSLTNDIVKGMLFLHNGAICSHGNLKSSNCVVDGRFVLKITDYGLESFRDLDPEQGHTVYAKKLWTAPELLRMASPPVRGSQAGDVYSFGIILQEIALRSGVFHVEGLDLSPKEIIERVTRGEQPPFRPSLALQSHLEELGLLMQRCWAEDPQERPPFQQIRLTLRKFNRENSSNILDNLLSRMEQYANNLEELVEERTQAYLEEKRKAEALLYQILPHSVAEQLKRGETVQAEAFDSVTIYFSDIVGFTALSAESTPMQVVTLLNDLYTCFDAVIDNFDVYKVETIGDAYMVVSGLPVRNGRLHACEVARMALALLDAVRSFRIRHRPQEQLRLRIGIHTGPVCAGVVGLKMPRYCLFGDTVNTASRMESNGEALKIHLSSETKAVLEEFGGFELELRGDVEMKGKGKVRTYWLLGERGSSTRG
#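 Compound pre-incubated 30 min at room temperature on GloSensor-loaded HEK293 cells stably carrying hNpr1 and the pGS-40F cGMP biosensor. Stimulation uses hNppA at 0.1 nM final; luminescence is taken at baseline and 20 min post-agonist.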
# HEK293 tox: Cytotoxic Profiling in HEK 293 Cell Line of Diverse Libraries Using Quantitative High-Throughput Screening. HEK 293 viability, ATP luminescence (CellTiter-Glo), 48-72 h. Potency, µM (titrated, usually from 115 µM), for inactives: at the top dose activity change, negative = cytotoxicity, most hits filed as inhibitors. 6.6% of 94,000 active; also: % is scaled to controls: 0 for no effect and ±100 for the full control effect; nearly all actives have a fitted effect of over 60% in size
#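 Luminescence from cellular ATP, measured with CellTiter-Glo, indicates HEK 293 viability. Cells plated at 250 cells/well are treated with compound for 48 or 72 hr at 37 degree Celsius before reagent addition.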
# FLuc inh-1: Firefly luciferase inhibition profiling of diverse chemical library using quantitative high-throughput screening; Luciferin 4-monooxygenase (Photinus pyralis), P08659; purified P. pyralis luciferase, luminescence, biochemical; Potency, µM (doses to about 115 µM), usual class: inhibitors; 2.5% of 76,000 active; AID 1347043, 2019; also: % is scaled to controls: 0 for no effect and ±100 for the full control effect; nearly all actives have a fitted effect of over 65% in size
#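 Luminescence read by CCD imager after adding enzyme (10nM final) to wells holding compound, titrated in qHTS. Substrates 10uM each D-luciferin and ATP; buffer 50mM Tris acetate pH 7.5, 10mM Mg acetate, Tween-20, BSA.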
# GPT2 inhibitor: Primary qHTS assay for inhibitors of Glutamate pyruvate transaminase 2 (GPT2); Alanine aminotransferase 2 (Homo sapiens), Q8TD30; Recombinant GPT2, coupled pyruvate oxidase/HRP Amplex Red fluorescence; Potency, µM (highest dose often 57.7 µM), for inactives: at the top dose activity change, negative = inhibition, actives largely listed as inhibitors; 0.25% of 100,000 active; also: % is scaled to controls: 0 for no effect and ±100 for the full control effect; nearly all actives have a fitted effect of over 60% in size
#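 Fluorescence of coupled pyruvate oxidase/HRP/Amplex Red system (50uM Amplex, 30 min, dark) reports pyruvate formed by GPT2. Enzyme reaction: 10ng/uL GPT2, 2mM L-alanine, 250uM a-KG, 30 min room temperature, pH 7.5; 50uM AOA control.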
# FLuc SDR -ATP: Firefly luciferase (FLuc-C-HiBiT) SDR gain of signal screen - without ATP | shares compounds with FLuc inh-1 | Purified FLuc-C-HiBiT, Nano-Glo HiBiT luminescence, no ATP | Potency, µM (doses to about 32.7 µM), for inactives: at the highest dose activation (signal gain), actives largely listed as activators | 7.8% of 1,300 active | AID 1963318, 2024; also: nearly all actives have a fitted effect of over 55% in size
# FLuc SDR ATP: Firefly luciferase (FLuc-C-HiBiT) SDR gain of signal screen - plus ATP. Potency, µM (doses to about 32.7 µM), for inactives: top-dose activation (gain of signal), most hits filed as activators. purified FLuc-C-HiBiT + ATP, HiBiT complementation luminescence. AID 1963319, 2024. shares compounds with FLuc inh-1. 8.7% of 1,300 active;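 also: signal reports ligand binding via conformational change of the enzyme rather than luciferase catalysis; % of control where 0% means no effect; nearly all actives have a fitted effect of over 55% in size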
# FLuc inh-2: Firefly luciferase (FLuc-C-HiBiT) enzymatic inhibition screen - Functional assay. shares compounds with FLuc inh-1. purified FLuc-C-HiBiT enzyme, luciferin luminescence. Potency, µM (titrated, usually from 32.7 µM), for the others: top-dose activity change, negative = inhibition, most hits filed as inhibitors. 42% of 1,300 active. AID 1963320, 2024; also: % is scaled to controls: 0 for no effect and ±100 for the full control effect; nearly all actives have a fitted effect of over 70% in size
# * = called active by the depositor; i = inactive; ? = inconclusive; · = not tested or not shown; [ ] = remark or other dose. Unless noted, calls follow the shape of the dose curve; as a rule, active = well fitted curve in the direction sought with a large enough effect; inconclusive = small, poorly fitted or top-dose-only effect, or another doubt; inactive = no such curve, though single readings can be large; an effect the other way counts as inactive or inconclusive. Potency is read from the fitted curve at half-maximal effect.
SMILES,NIH3T3 tox,hNpr1 antagonist,HEK293 tox,FLuc inh-1,GPT2 inhibitor,FLuc SDR -ATP,FLuc SDR ATP,FLuc inh-2
O=C1c2c(nc(CNCc3cccc(F)c3)n2Cc2ccccc2)NCCN1Cc1cccc(Cl)c1,?,-24%,?,i,-2%,·,·,·
CN1C(=O)C2(CCN(C(=O)c3ccccc3F)C2)c2ccccc21 (centres undefined),-17%[138 µM],3%[70.6 µM],?,i,i,·,·,·
N#Cc1c(-n2ncnc2-c2cccc(Cl)c2)sc2c1CCCCC2,·,·,·,·,·,29%,?,2µM*
CC1(COc2ccccc2)COc2ccc(C(=O)NCc3ccncc3)cc2N1 (centres undefined),?,?,?,i,i,·,·,·
O=C(Nc1ccc2c(c1)OCCO2)N1CCC2(CC1)CC(N1CCCC1)CCO2 (centres undefined),i,-8%,12%,6.3µM*,1%,29%,?,?
CN(C)c1cccc(-c2ncc3c(n2)OCCN(c2ccccc2)C3=O)c1,?,-30%[70.6 µM],?,1.6µM*,2%[88.5 µM],?,?,13µM*
N#Cc1c(-n2ncnc2-c2ccccc2Cl)sc2c1CCCCC2,·,·,·,·,·,30%,?,2.2µM*
C[S+](=O)([O-])N1C[C@H](C(=O)Nc2cccc(Cl)c2)C[C@@H]1c1ccc(F)cc1,?,1%[70.6 µM],?,i,-4%[88.5 µM],·,·,·
Cc1noc(-c2cccn3c(CNC(=O)c4ccc(C(C)(C)C)cc4)nnc23)n1,-30%,-21%,?,7.9µM*,i,?,?,9.9µM*
OC(c1nc(Nc2ccc(Oc3ccccc3)cc2)n[nH]1)C1CC1 (centres undefined),?,-22%[70.6 µM],?,14µM*,-10%[88.5 µM],17%[49.3 µM],11%[49.3 µM],?
COc1ccc(-c2cc(N3CCCC(NC(=O)c4cccc(F)c4)C3)n[nH]2)cc1 (centres undefined),?,-5%,?,?,i,·,·,·
Cc1ccc(-c2cccc(COc3cnc4c(ccn4CC(=O)O)c3)c2)c(C)c1,·,·,·,·,·,14%[49.3 µM],7%[49.3 µM],-13%[49.3 µM]
COc1ccc(C2Cn3nnc(-c4noc(-c5ccoc5)n4)c3CO2)cc1 (centres undefined),-8%,?,-5%,i,i,·,·,·
CNC(=O)c1cccc(-c2cnc(NC(=O)Cc3ccccc3)c3c2CCO3)c1,?,8.9µM*,?,0.45µM*,-5%[88.5 µM],11µM*,?,3.2µM*
COCCOc1ccc(-c2noc([C@@H]3CCCN3C3CCCCC3)n2)cn1,-9%[174 µM],1%[70.6 µM],100µM*,i,-1%[88.5 µM],·,·,·
O=C(c1ccccc1C(F)(F)F)N1CCOc2c(cc(-c3nc4ccccc4s3)cc2OC2CCOC2)C1 (centres undefined),·,·,·,·,·,12%,8%,3%
Cc1cc(Cl)ccc1-n1ncc2c(N3CCCCC3)ncnc21,·,·,·,·,·,31%,?,4.4µM*
CC(C)N1C(=O)C2(CCCC2)C1C(=O)NCCN1CCC(Cc2ccccc2)CC1 (centres undefined),-21%,-5%,-20%,i,?,·,·,·
CC1CCCCN1c1ncnc2c1cnn2-c1ccccc1 (centres undefined),·,·,·,·,·,11µM*,?,1.1µM*
CCOc1ccc(-n2nc(CO)c(C(=O)NCc3cccc(OC)c3)n2)cc1,·,·,·,·,·,23%,15%,?
COCCn1nc2n(c1=O)CCN(C(=O)Cc1ccc(OC)c(OC)c1)CC2,i,4%,1%,i,0%,·,·,·
COc1ccc(CN2CC(COc3ccccc3)C3(C2)CN(c2ccccc2)C3)cc1O (centres undefined),?,-18%[70.6 µM],28µM*,i,4%[88.5 µM],12%[49.3 µM],7%[49.3 µM],-16%[49.3 µM]
COc1cc(C(=O)Nc2cc(C)c(O)c(-c3nc4ccccc4s3)c2)cc(OC)c1OC,·,·,·,·,·,15%,10%,-7%
CCCn1c(C)cnc1CC1CCN(C(=O)C2(c3ccc(OC)cc3)CC2)C1 (centres undefined),-25%,-21%,28µM*,6.3µM*,-21%,12%,17%,-14%
c1ccc(-c2cc(CC3(NCC4CCCCC4)COC3)no2)nc1,-12%[138 µM],-16%[70.6 µM],-24%[172 µM],i,i,·,·,·
SMILES,NIH3T3 tox,hNpr1 antagonist,HEK293 tox,FLuc inh-1,GPT2 inhibitor,FLuc SDR -ATP,FLuc SDR ATP,FLuc inh-2
COc1ccc2cc(C3CN(C(=O)c4cccc(CO)n4)CCO3)ccc2c1 (centres undefined),-32%,?,?,3.5µM*,i,23%,?,?
COc1ccc2ccc(OCc3nc(C(=O)N(C)CC4CCCO4)co3)cc2c1 (centres undefined),?,-28%,?,?,i,·,·,·
Cc1ccc(CN2CCn3c(nn(-c4ccc(C(F)(F)F)cc4)c3=O)C2)cc1,?,4%,?,i,-26%,·,·,·
COc1cccc(C(=O)Nc2ccc(-c3nc4ccc(C)cc4s3)cc2)c1OC,·,·,·,·,·,15%,10%,-4%
O=C(Cc1ccccc1Cl)N1CCCN(c2cc(-c3ccccc3)[nH]n2)CC1,?,-9%,?,i,?,·,·,·
COc1ccc(-c2ccc(CN3CC(C)(NC(C)=O)C3)s2)cn1,·,·,·,·,·,17%[49.3 µM],12%[49.3 µM],?

# Compound activity: PubChem BioAssay, National Center for Advancing Translational Sciences (NCATS)
